This passage reports growth inhibition results from PubChem BioAssay (NCI).

About 79,000 compounds went through this panel and 15% of them were active in at least one assay; those are over-represented in the sample as a whole. A number with no mark means an inactive call. Calls of active or inactive are those of the source. Rule as the data show it: active = growth inhibition above about 70%; inactive = the rest.

The first assay is described as follows: NCI Yeast Anticancer Drug Screen. Data for the mec2-1 strain (AID 157). The conditions noted are these: S. cerevisiae mec2-1 strain, at 50.0 µM, active compounds read high. The essentials:
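Test agents were screened against the mec2-1 yeast strain, with defined DNA repair or cell cycle alteration. Growth was scored as inhibition against vehicle-only controls.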
Consider `ON1c2ccccc2-c2ccccc2C1(c1ccccc1)c1ccccc1`, for which the growth inhibition is 96.6% (active).

`COc1ccc2c(c1O)-c1cccc3c1C(C2)N(CCOCCCl)CC3` (stereo not given): the growth inhibition is -12.8%.

In the case of `ClC/C(=N\N1CCCCCC1)c1ccccc1`, the growth inhibition was -4.05%.

Turning to `CN(C)CSCCO`, the growth inhibition is -1.5%.

On to `CCOC(=O)NN(C(=O)OCC)c1c(NN)n(C)c(=O)n(C)c1=O`, for which the growth inhibition is -19.7%.

In the case of `N#C/C(=C\c1cccs1)C(=O)c1ccco1`, the growth inhibition was 4.65%.

On to `CC(C)N1CN(C(C(=O)N[C@@H]2C(=O)N3C2SC(C)(C)C3C(=O)O)c2ccccc2)CSC1=S` (stereo not given in full), for which the growth inhibition was -15.4%.

On to `O=C1OCC/C1=C1/Nc2ccccc2NC1=O`, for which the growth inhibition was -24%.

Consider `CC1(C)CN(CCO)C(C)(C)CN1CCO`, for which the growth inhibition is 7.35%.

For the molecule `C/C(=N\NC(=O)C(N)=O)c1c(O)cc(C)oc1=O`, the growth inhibition was 5.2%.

Take `Cc1ccc(/C=C/C(=N/NC(=O)c2ccccc2)C(C)CN(C)C)cc1` (stereo not given): the growth inhibition was 5.65%.

For the molecule `CCCN(CCC#N)C(=S)Nc1ccc(C)c(C)c1`, the growth inhibition is -54.7%.

Consider `OCc1ccc(CO)cc1`, for which the growth inhibition was 29.6%.

On to `C[C@]12C(=O)C=CCC1=CC[C@@H]1[C@@H]2[C@H]2CC3(O)C(=O)O[C@@]4(C)[C@H]5C[C@@]6(C)[C@@H]7[C@@]2(O)[C@]1(OC[C@H]6C(=O)O5)O[C@]734` (stereo not given in full), for which the growth inhibition was 16.3%.

For `COC(=O)C(=O)C(/C=N/C(=S)NC1CCCCC1)=C(\O)c1ccc(F)cc1`, the growth inhibition is -24.7%.

As to `CCCCCCCCCCS(=O)(=O)CC(=O)O`, the growth inhibition was -2.35%.

Turning to `CC(=O)Nc1ccc(N(C)C)c(C)c1`, the growth inhibition is -7.55%.

Turning to `O=C1OC(c2cccc([N+](=O)[O-])c2)=N/C1=C\c1ccccc1`, the growth inhibition is 12.1%.

As to `C[Si](C)(C)N1CCCC1`, the growth inhibition is -26.9%.

Turning to `CC1(c2ccccc2)OC1(C)c1ccccc1` (stereo not given), the growth inhibition is -5.6%.

As to `CCCCN(CCO)CC(O)Cn1cnc2c(N)ncnc21` (stereo not given), the growth inhibition is 13.9%.

With `Cc1nn(C(=O)c2ccc(Cl)cc2)c2c1C(c1ccco1)SC(N)=N2` (stereo not given), the growth inhibition is -17.5%.

Take `O=c1[nH]c(Nc2ccc(F)c(Cl)c2)nc2nc[nH]c12`: the growth inhibition was 6.85%.

Consider `CC[n+]1ccccc1Br`, for which the growth inhibition is 18.6%.

On to `CN(C)c1ccc(/C=C/C(=O)/C=C/c2ccc(N(C)C)cc2)cc1`, for which the growth inhibition is -2%.

As for `CC1N=C(SCC(=O)c2ccc(Cl)cc2)N2C(C)N=C(SCC(=O)c3ccc(Cl)cc3)N12` (stereo not given), the growth inhibition was -17.1%.

Take `CCOc1ccc(/C=C2\N=C(c3ccc([N+](=O)[O-])cc3)OC2=O)cc1`: the growth inhibition was 19.8%.

For the molecule `NC(N)=N/N=C(/c1nc2ccc([N+](=O)[O-])cc2[nH]c1=O)C(O)c1ccco1` (stereo not given), the growth inhibition is -25%.

Consider `Cc1cc2c(cc1C=O)C(C)(C)CCC2`, for which the growth inhibition was 0.85%.

For `CCOc1cc(/C=N/NC(=O)C(O)C(O)C(O)C(O)CO)ccc1O` (stereo not given), the growth inhibition is 38.6%.

Regarding `CC(=O)N1N=C(c2ccc(OCC(O)CN3CCN(CC(O)COc4ccc(C5=NN(C(C)=O)C(c6ccccc6)C5)cc4)CC3)cc2)CC1c1ccccc1` (stereo not given), the growth inhibition is -25.9%.

For the molecule `CC(=O)Oc1cccn2c(C(=O)C(=O)c3ccc4c(OC(C)=O)cccn34)ccc12`, the growth inhibition was 1.8%.

For the molecule `CNC(=O)N(CC1CCCCC1)c1nc2c(=O)n(C)c(=O)[nH]c2s1`, the growth inhibition is -5.9%.

For `O=C(O)c1ccc(Cl)c2ncccc12`, the growth inhibition is 1.25%.

Consider `O=C(O)C1(Nc2ccc(Cl)cc2)CCCC1`, for which the growth inhibition was -6.75%.

`NC1=Nc2cc(Cl)ccc2Sc2nc3ccccc3n21`: the growth inhibition is -65.4%.

As for `COc1ccc(/C=C2\CCCC3=C2NC(=S)NC3c2ccc(OC)cc2)cc1` (stereo not given), the growth inhibition was 21.4%.

On to `CCOCC(=O)O`, for which the growth inhibition was -1.25%.

Take `CC(=O)N=c1ccc2nc(N)nn(O)c-2c1`: the growth inhibition was 0.05%.

On to `C=CCc1nc2c([nH]1)c(=O)n(C)c(=O)n2C`, for which the growth inhibition was -2.2%.

The nature of another assay: NCI Yeast Anticancer Drug Screen. Data for the sgs1 mgt1 strain (AID 161).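 Also: 0% = growth of cultures given vehicle only.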 The settings on record: S. cerevisiae sgs1 mgt1 strain, at 50.0 µM, active compounds read high. The essentials: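 Genetically altered yeast, compound exposure, growth inhibition relative to vehicle.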
For the molecule `ON1c2ccccc2-c2ccccc2C1(c1ccccc1)c1ccccc1`, the growth inhibition was 78.7% (active).

For the molecule `COc1ccc2c(c1O)-c1cccc3c1C(C2)N(CCOCCCl)CC3` (stereo not given), the growth inhibition is -19.9%.

As to `ClC/C(=N\N1CCCCCC1)c1ccccc1`, the growth inhibition was -4.75%.

On to `CN(C)CSCCO`, for which the growth inhibition is -5.7%.

Consider `CCOC(=O)NN(C(=O)OCC)c1c(NN)n(C)c(=O)n(C)c1=O`, for which the growth inhibition is 9.2%.

On to `N#C/C(=C\c1cccs1)C(=O)c1ccco1`, for which the growth inhibition is 24.1%.

Consider `CC(C)N1CN(C(C(=O)N[C@@H]2C(=O)N3C2SC(C)(C)C3C(=O)O)c2ccccc2)CSC1=S` (stereo not given in full), for which the growth inhibition was 3.85%.

With `O=C1OCC/C1=C1/Nc2ccccc2NC1=O`, the growth inhibition was -8.1%.

As for `CC1(C)CN(CCO)C(C)(C)CN1CCO`, the growth inhibition is 7.2%.

Take `C/C(=N\NC(=O)C(N)=O)c1c(O)cc(C)oc1=O`: the growth inhibition was 11.6%.

On to `Cc1ccc(/C=C/C(=N/NC(=O)c2ccccc2)C(C)CN(C)C)cc1` (stereo not given), for which the growth inhibition was 6.45%.

For `CCCN(CCC#N)C(=S)Nc1ccc(C)c(C)c1`, the growth inhibition was -3.1%.

Regarding `OCc1ccc(CO)cc1`, the growth inhibition was -15.6%.

Regarding `C[C@]12C(=O)C=CCC1=CC[C@@H]1[C@@H]2[C@H]2CC3(O)C(=O)O[C@@]4(C)[C@H]5C[C@@]6(C)[C@@H]7[C@@]2(O)[C@]1(OC[C@H]6C(=O)O5)O[C@]734` (stereo not given in full), the growth inhibition is -9.3%.

For `COC(=O)C(=O)C(/C=N/C(=S)NC1CCCCC1)=C(\O)c1ccc(F)cc1`, the growth inhibition was -8.5%.

As for `CCCCCCCCCCS(=O)(=O)CC(=O)O`, the growth inhibition was 14.7%.

As to `CC(=O)Nc1ccc(N(C)C)c(C)c1`, the growth inhibition is -1.85%.

As to `O=C1OC(c2cccc([N+](=O)[O-])c2)=N/C1=C\c1ccccc1`, the growth inhibition was 14.6%.

Turning to `C[Si](C)(C)N1CCCC1`, the growth inhibition is -16.8%.

With `CC1(c2ccccc2)OC1(C)c1ccccc1` (stereo not given), the growth inhibition was -7.65%.

In the case of `CCCCN(CCO)CC(O)Cn1cnc2c(N)ncnc21` (stereo not given), the growth inhibition is 8.85%.

As for `Cc1nn(C(=O)c2ccc(Cl)cc2)c2c1C(c1ccco1)SC(N)=N2` (stereo not given), the growth inhibition is -8.8%.

Consider `O=c1[nH]c(Nc2ccc(F)c(Cl)c2)nc2nc[nH]c12`, for which the growth inhibition is 4.6%.

As for `CC[n+]1ccccc1Br`, the growth inhibition was 10.1%.

Turning to `CN(C)c1ccc(/C=C/C(=O)/C=C/c2ccc(N(C)C)cc2)cc1`, the growth inhibition is -13.8%.

As to `CC1N=C(SCC(=O)c2ccc(Cl)cc2)N2C(C)N=C(SCC(=O)c3ccc(Cl)cc3)N12` (stereo not given), the growth inhibition was -20.6%.

On to `CCOc1ccc(/C=C2\N=C(c3ccc([N+](=O)[O-])cc3)OC2=O)cc1`, for which the growth inhibition was 3%.

For `NC(N)=N/N=C(/c1nc2ccc([N+](=O)[O-])cc2[nH]c1=O)C(O)c1ccco1` (stereo not given), the growth inhibition was 0.25%.

Take `Cc1cc2c(cc1C=O)C(C)(C)CCC2`: the growth inhibition was -6.85%.

Turning to `CCOc1cc(/C=N/NC(=O)C(O)C(O)C(O)C(O)CO)ccc1O` (stereo not given), the growth inhibition is 27.9%.

As to `CC(=O)N1N=C(c2ccc(OCC(O)CN3CCN(CC(O)COc4ccc(C5=NN(C(C)=O)C(c6ccccc6)C5)cc4)CC3)cc2)CC1c1ccccc1` (stereo not given), the growth inhibition was -8.85%.

For the molecule `CC(=O)Oc1cccn2c(C(=O)C(=O)c3ccc4c(OC(C)=O)cccn34)ccc12`, the growth inhibition is -12.9%.

`CNC(=O)N(CC1CCCCC1)c1nc2c(=O)n(C)c(=O)[nH]c2s1`: the growth inhibition was -1%.

With `O=C(O)c1ccc(Cl)c2ncccc12`, the growth inhibition is -1.3%.

`O=C(O)C1(Nc2ccc(Cl)cc2)CCCC1`: the growth inhibition is -12.6%.

On to `NC1=Nc2cc(Cl)ccc2Sc2nc3ccccc3n21`, for which the growth inhibition was -17.6%.

Regarding `COc1ccc(/C=C2\CCCC3=C2NC(=S)NC3c2ccc(OC)cc2)cc1` (stereo not given), the growth inhibition was -6.35%.

On to `CCOCC(=O)O`, for which the growth inhibition is 9.15%.

Take `CC(=O)N=c1ccc2nc(N)nn(O)c-2c1`: the growth inhibition was -10.4%.

For `C=CCc1nc2c([nH]1)c(=O)n(C)c(=O)n2C`, the growth inhibition is 37.6%.
